Assay results taken from PubChem BioAssay.
Calls of active or inactive are those of the source.

What was measured:
[1] = compound effects on lung adenocarcinoma cell viability – A549, calcein-AM fluorescence, 48 h, basal, profiling panel (AID 1162); conditions: higher = more signal
[2] = compound effects on differentiated 3T3-L1 adipocyte viability – cell-based, 3T3-L1 adipocytes, calcein-AM fluorescence, 48 h, basal, profiling panel (AID 1163); conditions: 3T3-L1 adipocytes viability, higher = more signal
[3] = compound effects on hepatocellular carcinoma cell viability – HepG2, calcein-AM fluorescence, 48 h, basal, profiling panel (AID 1164); conditions: higher = more signal
[4] = compound effects on multiple myeloma cell viability – MM1S, calcein-AM fluorescence, 48 h, basal, profiling panel (AID 1165); conditions: higher = more signal
[5] = calcein-AM signal in unstimulated myeloma cells – cell-based, calcein-AM fluorescence, 48 h, PK04 Diversity Set, profiling panel (AID 1166); conditions: RPMI8226 myeloma viability, higher = more signal;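 also: cells grown under basal conditions without added stimulus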
[6] = JC-1 mitochondrial signal, unstimulated HepG2 cells – cell-based, JC-1 fluorescence, 24 h, 100 nL compound, profiling panel (AID 1167); conditions: HepG2 mitochondrial potential, higher = more signal
[7] = JC-1 mitochondrial signal, unstimulated adipocytes – cell-based, JC-1 fluorescence, 3T3-L1 adipocytes, 24 h, 100 nL compound, profiling panel (AID 1168); conditions: JC-1 mitochondrial fluorescence, higher = more signal, called active from +8 up or from −8 down
[8] = JC-1 mitochondrial signal, unstimulated myeloma cells – cell-based, JC-1 fluorescence, RPMI8226, 24 h, 100 nL compound, profiling panel (AID 1169); conditions: JC-1 mitochondrial potential fluorescence, higher = more signal
[9] = JC-1 mitochondrial signal, unstimulated MM1S myeloma – cell-based, JC-1 fluorescence, 24 h, 100 nL compound, profiling panel (AID 1170); conditions: MM1S mitochondrial potential, higher = more signal
[10] = resazurin metabolic signal in A549 cells – cell-based, resazurin fluorescence, 24 h, PK04 Diversity Set, profiling panel (AID 1171); conditions: A549 viability, higher = more signal, called active from +8 up or from −8 down
Also: test concentration not given here.

| Compound | z-score [1] | z-score [2] | z-score [3] | z-score [4] | z-score [5] | z-score [6] | z-score [7] | z-score [8] | z-score [9] | z-score [10] |
| --- | --- | --- | --- | --- | --- | --- | --- | --- | --- | --- |
| N#Cc1ccc(NN2C(C(O)C(c3ccccc3)c3ccccc3)C=CC3C(=O)N(c4ccccc4)C(=O)C32)cc1 (stereo not given) | 0.825 | -1.53 | 0.361 | 0.0017 | 0.103 | 0.913 | -0.435 (inactive) | -0.812 | -0.379 | -0.386 (inactive) |
| CC#CC(=O)Oc1ccccc1C=CC(=O)OCC | -1.54 | -0.228 | -0.749 | -3.27 | -2.23 | -0.739 | 0.161 (inactive) | 0.849 | -0.259 | 1.5 (inactive) |
| CCc1cccc(NC(=O)O[C@H]2[C@H](OC(=O)Nc3ccccc3-c3ccccc3)[C@@H](OC(=O)Nc3ccccc3-c3ccccc3)[C@@H](OC)O[C@@H]2CO)c1 | -4.21 | 0.175 | -4.64 | -3.46 | -4.11 | -1.11 | 1.66 (inactive) | -1.1 | -1.91 | -6.15 (inactive) |
| C=C[C@H](CO[Si](CC)(CC)CC)N(Cc1ccc(OC(C)=O)c(OC)c1)S(=O)(=O)c1ccc(Br)cc1 | -0.217 | 0.327 | -4.67 | -3.23 | -4.32 | -1.25 | 1.07 (inactive) | -1.1 | -1.84 | -0.18 (inactive) |
| CN(C)CCCC[C@@H]1NC(=O)[C@H]2C[C@@H](C(=O)NCCCCCCN)[C@@H](c3ccc(O)cc3)N2C1=O | 0.168 | 0.526 | -0.0064 | -0.314 | 0.226 | -0.878 | 0.862 (inactive) | -0.128 | 0.119 | 0.286 (inactive) |
| C=C(/C(=C/C[C@H](OC(C)=O)c1ccc(CO)o1)c1cc(C(=O)OC)ccc1OC)C(C)C | -0.431 | 1.4 | -0.812 | -2.37 | -2.03 | 0.256 | 1.13 (inactive) | 0.104 | -0.227 | -0.369 (inactive) |
| COC(=O)C[C@H]1O[C@]2(C(=O)N(C)c3ccccc32)[C@@H](C)[C@@H]1[Si](C)(C)F | 0.0967 | 0.587 | 1.21 | 0.0544 | -0.804 | 0.65 | -0.125 (inactive) | 0.452 | 0.632 | 2.22 (inactive) |
| COC(=O)[C@H](Cc1ccccc1)N[C@@H](/C=C/C1CC1)[C@H](O)Cc1ccccc1 | 0.168 | -0.0648 | -0.438 | -0.608 | -0.507 | -0.908 | -0.124 (inactive) | -1.17 | -0.594 | 0.778 (inactive) |
| COc1ccc(CCNC(=O)[C@@]2(C)c3ccccc3C(=O)N(C(C)C)[C@H]2c2ccc(CO)cc2)cc1 | 0.133 | -0.103 | 0.779 | -1.35 | -0.974 | 2.6 | 0.169 (inactive) | -0.0396 | -0.03 | -0.0933 (inactive) |
| COc1cc(NN2C(C(O)c3ccco3)C=CC3C(=O)N(c4ccccc4)C(=O)C32)cc(OC)c1OC (stereo not given) | -0.5 | 0.117 | -0.337 | 0.0511 | -0.307 | -0.955 | -0.967 (inactive) | 0.187 | -1.31 | -1.54 (inactive) |
| O=C(N1CCCCC1)[C@]1(Cc2ccccc2)N=C(c2ccc(OCCCO)cc2)O[C@@H]1c1ccccc1 | -1.69 | 1.16 | -2.04 | -3.35 | -4.43 | -1.06 | -0.515 (inactive) | -1.26 | -2.03 | 0.528 (inactive) |
| C[N+](C)(C)CCCCCCNC(=O)[C@@H]1C[C@@H]2C(=O)N[C@@H](Cc3ccccc3)C(=O)N2[C@@H]1c1cccc(OCCO)c1 | 0.741 | 0.0098 | 0.417 | 0.653 | 0.925 | -0.432 | 0.543 (inactive) | -0.267 | -0.544 | 0.898 (inactive) |
| COc1ccc([Si](C)(C)[C@H]2[C@H](CCO)O[C@@]3(C(=O)N(Cc4ccc(N(C=O)c5ccccc5)cc4)c4ccccc43)[C@@H]2C)cc1 | -0.585 | -1.32 | -2.76 | -1.48 | -3.78 | 0.119 | -0.393 (inactive) | -1.03 | -1.88 | -1.68 (inactive) |
| O=C1N[C@@H](Cc2ccccc2)C(=O)N2[C@@H]1C[C@@H](C(=O)O)[C@H]2c1cccc(OCCO)c1 | 0.432 | -0.732 | -0.0202 | -2.61 | 0.358 | 1.3 | -1.49 (inactive) | 0.448 | -1.19 | 2.99 (inactive) |
| C=CC[C@]1(C(=O)NCc2ccccc2)N=C(c2ccc(OCCCO)cc2)O[C@H]1c1ccccc1N=[N+]=[N-] | -1.2 | 0.514 | -0.0143 | -1.77 | -1.41 | -0.456 | 0.474 (inactive) | -0.938 | 0.0422 | -0.888 (inactive) |
| COCCOC(=O)N1C(=O)[C@@]2(c3cc(C#Cc4ccc(OC)cc4)ccc31)[C@H](c1ccc(OCCO)cc1)N1[C@H](c3ccccc3)[C@H](c3ccccc3)OC(=O)[C@H]1[C@@H]2C(=O)N1CCN(c2ncccn2)CC1 | -0.76 | 0.901 | -0.169 | -0.624 | -0.412 | 0.548 | 2.18 (inactive) | -0.351 | -0.857 | -0.0439 (inactive) |
| CCOC(=O)C[C@H]1[C@H](OC(=O)c2ccc(C(=O)c3ccccc3)cc2)[C@@H](NC(=O)c2ccccc2)c2cc(OCCCO)ccc2N1C(=O)Cc1ccc(OC)cc1 | 1.21 | -0.0981 | 0.316 | -0.797 | 0.0179 | 1.95 | 0.591 (inactive) | -0.696 | -0.231 | 0.261 (inactive) |
| COCCCNC(=O)[C@@]1(C)c2ccccc2C(=O)N(C(C)C)[C@H]1c1ccc(CO)cc1 | -0.276 | -0.208 | -0.51 | 0.0651 | 0.532 | 0.043 | 0.304 (inactive) | 0.887 | -0.441 | 0.601 (inactive) |
| COC(=O)[C@@]1(Cc2ccc(OC)cc2)[C@H]2c3cc(C(=O)N(C)C)n(CCc4ccccn4)c3C[C@H]2CN1C(=O)c1ccccc1 | -0.982 | -0.812 | -0.173 | -1.19 | -2.59 | -0.0203 | -1.04 (inactive) | -0.772 | -1.35 | -0.735 (inactive) |
| CC[C@@H]1C=C(C(=O)O)[C@H](c2ccc(Br)cc2)N1S(=O)(=O)c1ccc(C)cc1 | -0.646 | -0.506 | -0.586 | -0.314 | -1.13 | -0.131 | -0.258 (inactive) | -0.0108 | -0.82 | -0.472 (inactive) |
| CC(=O)NCCCC[C@@H]1NC(=O)[C@H]2C[C@@H](C(=O)NCCCCCCNC(=O)CS)[C@@H](c3ccc(O)cc3)N2C1=O | -0.224 | 0.726 | -1.28 | -0.197 | 0.0535 | -1.33 | 0.184 (inactive) | -0.0883 | -0.213 | -0.689 (inactive) |
| C=CCC(OC(C)=O)[C@@H]1[C@@H](N(Cc2ccc(-c3cccc(C(F)(F)F)c3)o2)C(=O)c2ccc(C)cc2)c2cc(OCCCO)ccc2N1C(=O)Cc1ccc2ccccc2c1 (stereo not given in full) | 0.474 | 0.9 | 0.544 | -0.886 | 0.707 | 2.75 | 0.417 (inactive) | 1.01 | -0.554 | 0.379 (inactive) |
| C=CCNC(=O)[C@@H]1[C@H]2C(=O)O[C@H](c3ccccc3)[C@H](c3ccccc3)N2[C@H](c2ccc(OCCO)cc2)[C@@]12C(=O)Nc1ccc(C#CCC(C(=O)OC)C(=O)OC)cc12 | -0.305 | 1.09 | 0.22 | -3.45 | -4.16 | 0.644 | 1.39 (inactive) | -0.907 | -1.63 | 1.39 (inactive) |
| CCCCCN1CC=CC23O[C@@H]4C=CCCOC(=O)C4[C@H]2C(=O)N(CCCCCO)[C@@H]3C1=O (stereo not given in full) | 0.0264 | -1.3 | 0.542 | 1.8 | 1.74 | 0.301 | -0.0303 (inactive) | 0.159 | -0.849 | 0.26 (inactive) |
| C=C(COC)/C(=C/C[C@@H](OC(C)=O)c1ccc(OCCO)cc1)c1cnc2ccccc2c1 | 2.32 | 1.86 | 0.109 | -0.83 | -0.175 | 2.42 | -0.502 (inactive) | -0.612 | -0.701 | 0.0521 (inactive) |
| Cc1ccc(S[C@]2(C(=O)NCCCN(C)C)CC(=O)N(Cc3cc(C(F)(F)F)cc(C(F)(F)F)c3)[C@@H]2c2ccc(CO)cc2)cc1 | -0.159 | 0.374 | -0.767 | -0.47 | 0.51 | 0.263 | -0.849 (inactive) | 0.199 | 0.339 | -0.106 (inactive) |
| COC(=O)C(CC#Cc1ccc2c(c1)[C@]1(C(=O)N2)[C@H](C(=O)Nc2nc3ccccc3s2)[C@H]2C(=O)O[C@H](c3ccccc3)[C@H](c3ccccc3)N2[C@@H]1c1ccccc1OCCO)C(=O)OC | -0.231 | 0.728 | 0.0091 | -0.426 | -2.6 | -2.7 | -0.502 (inactive) | -1.17 | -1.63 | -0.367 (inactive) |
| O=C1NC(=O)C2C1C=CC(C(O)c1cc(C(F)(F)F)cc(C(F)(F)F)c1)N2Nc1ccccn1 (stereo not given) | -1.02 | -0.485 | -0.165 | 0.34 | -0.559 | -0.326 | -0.169 (inactive) | 0.372 | -0.204 | -0.568 (inactive) |
| COCCOC(=O)N1C(=O)[C@@]2(c3cc(C#Cc4ccc(OC)cc4)ccc31)[C@H](c1ccccc1OCCO)N1[C@H](c3ccccc3)[C@H](c3ccccc3)OC(=O)[C@H]1[C@@H]2C(=O)NC[C@H](O)c1ccccc1 | -0.796 | 1.02 | -0.206 | -0.889 | -2.23 | 0.117 | 3.21 (inactive) | -0.485 | -1.26 | -0.762 (inactive) |
| CCOC(=O)C[C@H]1[C@H](OC(=O)c2ccc(C(=O)c3ccccc3)cc2)[C@@H](NC(=O)c2ccc3ccccc3n2)c2cc(OCCCO)ccc2N1C(=O)c1ccccc1 | -0.851 | 0.824 | 0.376 | -0.67 | -0.705 | 1.11 | -0.966 (inactive) | 0.484 | -0.318 | 0.154 (inactive) |
